# Measurements published in PubChem BioAssay (NCI).
# About 79,000 compounds went through this panel and 15% of them were active in at least one assay; those are over-represented in the sample as a whole. Values without a mark were called inactive. Active and inactive are the calls of the source. No stated cut-off is given here; in the data, active means growth inhibition above about 70%; inactive means the rest.
# Key:
# [1] = NCI Yeast Anticancer Drug Screen. Data for the rad52 strain (AID 147);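 further: 0% = growth of vehicle-treated control cultures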; conditions: S. cerevisiae rad52 mutant growth inhibition, active compounds read high
# How it was run: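 Growth of repair-deficient yeast cells was compared between compound-treated and vehicle-treated cultures to give percent inhibition.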
# [2] = NCI Yeast Anticancer Drug Screen. Data for the wt1 strain (AID 149);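 further: 0% = growth of vehicle-treated wt1 cultures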; conditions: S. cerevisiae wt1 strain (SPY 50644) growth inhibition, active compounds read high
# How it was run: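 Yeast wt1 strain exposed to compounds; growth inhibition measured relative to vehicle-treated controls.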
# [3] = NCI Yeast Anticancer Drug Screen. Data for the rad50EPP+ strain (AID 151);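 further: 0% = growth of vehicle-treated control cultures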; conditions: S. cerevisiae rad50 mutant strain, active compounds read high
# How it was run: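 Measured: growth inhibition of rad50EPP+ yeast. Reference: vehicle-treated controls. Screen uses strains with defined genetic alterations in DNA damage repair or cell cycle control.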
# [4] = NCI Yeast Anticancer Drug Screen. Data for the mgt1 strain (AID 153); conditions: S. cerevisiae mgt1 mutant growth inhibition, active compounds read high
# How it was run: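 Compounds were applied to mgt1 mutant yeast, and growth was then compared against vehicle-treated control cultures to give percent inhibition.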
# [5] = NCI Yeast Anticancer Drug Screen. Data for the rad50 strain (AID 155);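 further: 0% = growth of vehicle-only cultures of the same strain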; conditions: S. cerevisiae rad50 strain growth inhibition, active compounds read high
# How it was run: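 Yeast carrying a defined DNA repair defect were exposed to test compounds, and growth was compared with vehicle-treated controls to give percent inhibition.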
# [6] = NCI Yeast Anticancer Drug Screen. Data for the mec2-1 strain (AID 157); conditions: S. cerevisiae mec2-1 strain, active compounds read high
# How it was run: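 Compounds were applied to mec2-1 yeast cells. Their growth was then compared with that of vehicle-treated cultures to give growth inhibition.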
# [7] = NCI Yeast Anticancer Drug Screen. Data for the rad14 strain (AID 159);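 further: 0% = growth of vehicle-treated control cultures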; conditions: S. cerevisiae rad14 strain growth inhibition, active compounds read high
# How it was run: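 Yeast cells carrying a defined DNA-repair defect were exposed to compounds, and growth inhibition was calculated relative to vehicle-treated control cultures.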
# [8] = NCI Yeast Anticancer Drug Screen. Data for the sgs1 mgt1 strain (AID 161);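 further: 0% = growth of cultures given vehicle only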; conditions: S. cerevisiae sgs1 mgt1 strain, active compounds read high
# How it was run: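 Percent growth inhibition was derived by comparing compound-exposed mutant yeast with vehicle-exposed cultures. The strain carries alterations in DNA damage repair.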
# [9] = NCI Yeast Anticancer Drug Screen. Data for the cln2 rad14 strain (AID 165);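 further: 0% = growth equal to vehicle treated cultures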; conditions: S. cerevisiae cln2 rad14 strain, active compounds read high
# How it was run: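 Strain: cln2 rad14 yeast, altered in cell cycle control and DNA damage repair. Read-out: growth inhibition vs vehicle.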
# [10] = NCI Yeast Anticancer Drug Screen. Data for the bub3 strain (AID 167); conditions: S. cerevisiae bub3 mutant strain, active compounds read high
# How it was run: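 Compounds were applied to a genetically altered yeast strain carrying a cell-cycle control defect. Growth inhibition was scored against vehicle-treated controls.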
# [11] = NCI Yeast Anticancer Drug Screen. Data for the wt2 strain (AID 169);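 further: 0% = growth of vehicle-treated yeast cultures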; conditions: S. cerevisiae wt2 strain growth inhibition, active compounds read high
# How it was run: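 Growth of compound-treated yeast is measured and expressed as inhibition relative to vehicle-only controls.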
# [12] = NCI Yeast Anticancer Drug Screen. Data for the mlh1 rad18 strain (AID 175); conditions: S. cerevisiae mlh1 rad18 strain growth inhibition, active compounds read high
# How it was run: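 A repair-deficient yeast strain is exposed to test compound, and growth is scored relative to vehicle-treated controls.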
# [13] = at 5.0 µM (retest, dose inferred, filed as 0.5)
# [14] = at 50.0 µM (retest, dose inferred, filed as 5.0)
smiles,measurement,setting,value
O=c1nc2n(Cc3ccccc3)c3ccccc3nc-2c(=O)[nH]1,growth inhibition,[1]; at 1.2 µM,0%
same,growth inhibition,[1]; at 3.7 µM,2%
same,growth inhibition,[1]; at 11.0 µM,6%
same,growth inhibition,[1]; at 33.0 µM,4%
same,growth inhibition,[1]; at 100.0 µM,4%
same,growth inhibition,[2]; at 1.2 µM,-1%
same,growth inhibition,[2]; at 3.7 µM,4%
same,growth inhibition,[2]; at 11.0 µM,2%
same,growth inhibition,[2]; at 33.0 µM,2%
same,growth inhibition,[2]; at 100.0 µM,3%
same,growth inhibition,[3]; at 1.2 µM,7%
same,growth inhibition,[3]; at 3.7 µM,30%
same,growth inhibition,[3]; at 11.0 µM,74% (active)
same,growth inhibition,[3]; at 33.0 µM,92% (active)
same,growth inhibition,[3]; at 100.0 µM,97% (active)
same,growth inhibition,[4]; at 1.2 µM,-5%
same,growth inhibition,[4]; at 3.7 µM,5%
same,growth inhibition,[4]; at 11.0 µM,74% (active)
same,growth inhibition,[4]; at 33.0 µM,94% (active)
same,growth inhibition,[4]; at 100.0 µM,96% (active)
same,growth inhibition,[5]; at 1.2 µM,-2%
same,growth inhibition,[5]; at 3.7 µM,-1%
same,growth inhibition,[5]; [13],-15%
same,growth inhibition,[5]; at 11.0 µM,2%
same,growth inhibition,[5]; at 33.0 µM,-1%
same,growth inhibition,[5]; [14],13%
same,growth inhibition,[5]; at 50.0 µM,26.1%
same,growth inhibition,[5]; at 100.0 µM,1%
same,growth inhibition,[6]; at 1.2 µM,-2%
same,growth inhibition,[6]; at 3.7 µM,3%
same,growth inhibition,[6]; [13],-2%
same,growth inhibition,[6]; at 11.0 µM,5%
same,growth inhibition,[6]; at 33.0 µM,6%
same,growth inhibition,[6]; [14],-5%
same,growth inhibition,[6]; at 50.0 µM,37.9%
same,growth inhibition,[6]; at 100.0 µM,12%
same,growth inhibition,[7]; at 1.2 µM,0%
same,growth inhibition,[7]; at 3.7 µM,3%
same,growth inhibition,[7]; at 11.0 µM,5%
same,growth inhibition,[7]; at 33.0 µM,1%
same,growth inhibition,[7]; at 100.0 µM,1%
same,growth inhibition,[8]; [13],39%
same,growth inhibition,[8]; [14],96% (active)
same,growth inhibition,[8]; at 50.0 µM,97.2% (active)
same,growth inhibition,[9]; [13],6%
same,growth inhibition,[9]; [14],22%
same,growth inhibition,[9]; at 50.0 µM,28.2%
same,growth inhibition,[10]; at 1.2 µM,-3%
same,growth inhibition,[10]; at 3.7 µM,-6%
same,growth inhibition,[10]; [13],19%
same,growth inhibition,[10]; at 11.0 µM,-3%
same,growth inhibition,[10]; at 33.0 µM,-6%
same,growth inhibition,[10]; [14],1%
same,growth inhibition,[10]; at 50.0 µM,11.4%
same,growth inhibition,[10]; at 100.0 µM,-8%
same,growth inhibition,[11]; at 1.2 µM,-2%
same,growth inhibition,[11]; at 3.7 µM,3%
same,growth inhibition,[11]; at 11.0 µM,67%
same,growth inhibition,[11]; at 33.0 µM,93% (active)
same,growth inhibition,[11]; at 100.0 µM,96% (active)
same,growth inhibition,[12]; [13],37%
same,growth inhibition,[12]; [14],39%
same,growth inhibition,[12]; at 50.0 µM,26.6%
